Consider nine compounds from PubChem BioAssay (Tox21).

The nature of test [1]: Nuclear factor erythroid 2-related factor 2/antioxidant responsive element (Nrf2/ARE) small molecule agonists: luciferase reporter gene qHTS assay in human keratinocytes (AID 1919969; further: nearly all actives have a fitted effect of over 35% in size; further: potency means the concentration at half of the fitted maximal effect). (In general: A reporter such as luciferase makes a cellular process visible.)
Test [2] concerns the target Gonadotropin-releasing hormone receptor (Homo sapiens) (UniProt P30968). Nature of the test: Human gonadotropin-releasing hormone receptor (GnRHR) small molecule agonists, calcium flux assay in GnRHR-HEK293 cells (AID 1920063). Further: nearly all actives have a fitted effect of over 35% in size. An outline of the steps: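 GnRHR-HEK293, 1500 cells/well, 18 h 37 C/5% CO2; Ca dye 1 h 37 C; cpd pinned (DMSO), agonist mode; kinetic FL 480/540, 3 min, 1 s reads; 15 conc, n=3.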
For orientation: Calcium assays in cells follow changes in intracellular calcium, usually with a dye or a luminescent sensor.

Test [3] deals with KiSS-1 receptor (Homo sapiens) (UniProt Q969F8). The test can be described thus: Human kisspeptin (KISS1R) small molecule agonists, calcium flux assay in KISS1R-HEK293 cells (AID 1920064; active means well fitted activation curve with a large enough effect in the repeat runs). An outline of the steps:
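Stable human KISS1R HEK293 line; 18 h plating, 37 C/5% CO2; calcium dye 1 h 37 C; compound pin transfer; kinetic fluorescence Ex/Em 480/540, 3 min.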

Test [4] in a line: G protein-coupled receptor (GPCR) small molecule agonists, calcium flux assay: HEK293 wild type cell line counter screen (AID 1920065). In a few lines: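 Kinetic fluorescence at Ex/Em 480/540, recorded every second over 3 min, served as the read-out after compound addition. Each compound was tested at 15 concentrations in triplicate on cells pre-loaded with calcium dye for 1 h.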

For test [5], the target named is 5-hydroxytryptamine receptor 2A (Homo sapiens) (UniProt P28223). Nature of the test: 5-hydroxytryptamine receptor 2A (HTR2A) small molecule antagonists, cell-based qHTS assay (AID 1963586). Further: nearly all actives have a fitted effect of over 45% in size. In a few lines:
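Antagonist-mode intracellular calcium assay: DOI (4 nM) added after 5 min compound pre-incubation at room temperature to dye-loaded HTR2A-CHO cells. Fluorescence followed for 3 min, sampled every second.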

Test [6] has the same target. Nature of the test: 5-hydroxytryptamine receptor 2A (HTR2A) small molecule agonists, cell-based qHTS assay (AID 1963587). Further: nearly all actives have a fitted effect of over 30% in size. In a few lines: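 CHO cells stably expressing human HTR2A, plated 18 h, loaded with calcium dye 1 h at 37 C. Agonist mode: compounds added and intracellular calcium fluorescence recorded kinetically for 2 min at 1 sec intervals.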
A general note: In qHTS, concentration-response curves come from the screen itself.

Test [7] has as its target Muscarinic acetylcholine receptor M1 (Homo sapiens) (UniProt P11229). Nature of the test: Cholinergic receptor muscarinic 1 (CHRM1) small molecule antagonists, cell-based qHTS assay (AID 1963588). Further: nearly all actives have a fitted effect of over 40% in size. In a few lines:
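CHRM1-CHO calcium-flux assay, antagonist mode. Cells were seeded 18 h, dye-loaded 1 h at 37 C and given compound for 5 min at RT, then acetylcholine was added at 50nM. FDSS fluorescence was read 3 min; 15 concentrations, three runs.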

Test [8] can be described thus: p53 small molecule agonists, cell-based qHTS assay with human liver microsomes: qHTS cell viability counter screen (AID 1963579). Further: nearly all actives have a fitted effect of over 45% in size. In a few lines: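 Seed p53RE-bla cells at 4,000 per well; incubate 5 h at 37 C; add compound, human liver microsomes and NADPH; incubate 16 h at 37 C; add CellTiter-Glo; after 30 min at room temperature, read luminescence.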
Test [9] in a line: p53 small molecule agonists, cell-based qHTS assay with rat liver microsomes: qHTS cell viability counter screen (AID 1963580). Further: nearly all actives have a fitted effect of over 45% in size. An outline of the steps:
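Viability is assessed in parallel with the p53 reporter read: HCT-116 p53RE-bla cells receive compounds plus rat microsomes and NADPH (0.5 mg/mL final apiece), incubate 16 h at 37 C, and then CellTiter-Glo luminescence is recorded.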

Test [10] can be described thus: p53 small molecule agonists, cell-based qHTS assay: qHTS cell viability counter screen (AID 1963581). Further: nearly all actives have a fitted effect of over 45% in size. An outline of the steps: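 HCT-116 p53RE-bla cells, 4,000/well, plated 5 h before compound pin transfer; 16 h at 37 C; bla substrate 2 h RT; then CellTiter-Glo, 30 min RT, luminescence.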
Test [11] concerns the target Muscarinic acetylcholine receptor M1 (Homo sapiens) (UniProt P11229). The test can be described thus: Cholinergic receptor muscarinic 1 (CHRM1) small molecule agonists, cell-based qHTS assay (AID 1963589). Further: nearly all actives have a fitted effect of over 35% in size. An outline of the steps:
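Human M1 in stable CHO line; 18 h plating, 1 h dye load 37 C; cpd added (agonist mode); Ca2+ fluorescence kinetic read, 1 s intervals; 15 conc, 3 runs.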

A short description of test [12]: cAMP Responsive Elements (CRE) small molecule agonists, cell-based qHTS assay (AID 1963590). An outline of the steps: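 HEK 293T CRE-bla, 2,000 cells/well, 18 h preincubation 37 C/5% CO2; cpds (DMSO) pinned, 3 h; LiveBLAzer B/G FRET substrate, 2 h RT.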
Test [13] in a line: cAMP Responsive Elements (CRE) small molecule antagonists, cell-based qHTS assay (AID 1963591; active means well fitted inhibition curve with a large enough effect in the signal ratio in the repeat runs, not every such curve was filed as active; the % refers to the signal ratio). In a few lines: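 Beta-lactamase reporter read by FRET substrate (LiveBLAzer B/G) after 2 h at room temperature. CRE-bla HEK293T cells had received compound plus 0.25 uM (final) NKH477 for 3 h at 37 °C.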
Test [14] has as its target D(2) dopamine receptor (Homo sapiens) (UniProt P14416). The test can be described thus: Dopamine D2 receptor (DRD2) small molecule agonists, cell-based qHTS assay (AID 1963594). Further: nearly all actives have a fitted effect of over 35% in size. Further: potency means the concentration at half of the fitted maximal effect. An outline of the steps: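 HEK293 cells stably expressing human DRD2, pre-treated with PDE inhibitor Ro20-1724 (0.1 mM final) and compound 10 min at room temperature, then stimulated with NKH477 (200nM […]) for 30 min. cAMP read by HTRF (665/620 nm).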

Test [15] shares this target. Nature of the test: Dopamine D2 receptor (DRD2) small molecule antagonists, cell-based qHTS assay (AID 1963595; active means well fitted inhibition curve with a large enough effect in the signal ratio in the repeat runs, with a control signal flat; the % refers to the signal ratio). An outline of the steps:
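HEK293 cells stably expressing DRD2 were preincubated with 0.1 mM Ro20-1724, then with compound for 10 min at room temperature. Cells were stimulated with 200 nM NKH477 plus 12 nM quinpirole for 30 min, and cAMP was read by HTRF.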

Test [16] has as its target Beta-2 adrenergic receptor (Homo sapiens) (UniProt P07550). The test can be described thus: Adrenergic beta2 receptor (ADRB2) small molecule antagonists, cell-based qHTS assay (AID 1963592). Further: series mostly up to about 92 µM; nearly all actives have a fitted effect of over 50% in size. An outline of the steps: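 Cells (CHO, stable ADRB2 overexpression) incubated 18-20hr at 37C; compounds added from DMSO; agonist mix (1nM isoproterenol, 100uM IBMX, 25uM Ro-20-1724) added; 0.5hr RT; d2-cAMP and anti-cAMP-cryptate added; 1hr RT; 665/615 nm read.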

The target is the same in test [17]. The test can be described thus: Adrenergic beta2 receptor (ADRB2) small molecule agonists, cell-based qHTS assay (AID 1963593).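 Further: CHO cells stably overexpressing human ADRB2.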 An outline of the steps: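 CHO cells stably over-expressing ADRB2 were plated overnight at 37C, then dosed with compounds plus a stimulation mix containing 100uM IBMX and 25uM Ro-20-1724 for 0.5hr at room temperature. cAMP was measured by HTRF competition, 1hr.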

A short description of test [18]: p53 small molecule agonists, cell-based qHTS assay with human liver microsomes (AID 1963577).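 Further: p53 response element beta-lactamase reporter cells with liver microsomes plus NADPH.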 In a few lines:
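Cells carrying a p53-responsive bla reporter were rested 5 h (37 C, 5% CO2) before compound transfer. Human liver microsomes plus NADPH, 0.5 mg/mL final apiece, supplied metabolism during the 16 h 37 C exposure.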

A short description of test [19]: p53 small molecule agonists, cell-based qHTS assay (AID 1963582; active means well fitted activation curve with a large enough effect in the signal ratio in the repeat runs, not every such curve was filed as active; the % refers to the signal ratio; further: potency means the concentration at half of the fitted maximal effect). In a few lines:
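Reporter line: p53RE-bla. Pre-incubation 5 h, 37 C, 5% CO2; compound (DMSO, pin tool) 16 h, 37 C; B/G FRET substrate 2 h RT; fluorescence intensity read.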

Several values for one entry are separate records, joined by “and”; a condition that tells them apart may be missing. Equal entries are not always repeated. Records with an inconclusive call do not appear. Activity calls are given as the source filed them. Unless noted, the call rests on the fitted dose curve.

D(2) dopamine receptor (Homo sapiens), sequence (P14416 whole entry, looked up): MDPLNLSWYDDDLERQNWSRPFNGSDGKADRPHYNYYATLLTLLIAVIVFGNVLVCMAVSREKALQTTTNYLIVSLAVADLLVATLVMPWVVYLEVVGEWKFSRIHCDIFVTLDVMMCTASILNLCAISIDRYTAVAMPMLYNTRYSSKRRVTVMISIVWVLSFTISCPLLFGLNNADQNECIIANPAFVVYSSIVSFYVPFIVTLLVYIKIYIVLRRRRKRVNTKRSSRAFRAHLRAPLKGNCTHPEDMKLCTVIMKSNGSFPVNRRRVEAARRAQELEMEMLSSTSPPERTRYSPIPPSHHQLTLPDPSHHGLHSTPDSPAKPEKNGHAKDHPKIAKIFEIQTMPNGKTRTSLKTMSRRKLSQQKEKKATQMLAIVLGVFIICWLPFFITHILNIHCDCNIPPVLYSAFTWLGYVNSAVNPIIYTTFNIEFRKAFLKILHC
Beta-2 adrenergic receptor (Homo sapiens), sequence (P07550 whole entry, looked up): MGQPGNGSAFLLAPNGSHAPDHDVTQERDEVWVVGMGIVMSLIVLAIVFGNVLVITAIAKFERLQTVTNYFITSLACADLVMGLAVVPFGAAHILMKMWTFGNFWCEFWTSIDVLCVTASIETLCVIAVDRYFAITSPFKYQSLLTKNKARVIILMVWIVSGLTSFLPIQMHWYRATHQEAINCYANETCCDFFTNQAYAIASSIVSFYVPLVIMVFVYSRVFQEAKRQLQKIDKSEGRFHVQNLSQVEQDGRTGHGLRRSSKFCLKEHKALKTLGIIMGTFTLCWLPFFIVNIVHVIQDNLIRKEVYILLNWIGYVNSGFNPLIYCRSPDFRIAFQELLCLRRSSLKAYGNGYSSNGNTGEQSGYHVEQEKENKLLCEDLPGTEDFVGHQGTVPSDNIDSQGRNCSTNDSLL
KiSS-1 receptor (Homo sapiens), sequence (Q969F8 whole entry, looked up): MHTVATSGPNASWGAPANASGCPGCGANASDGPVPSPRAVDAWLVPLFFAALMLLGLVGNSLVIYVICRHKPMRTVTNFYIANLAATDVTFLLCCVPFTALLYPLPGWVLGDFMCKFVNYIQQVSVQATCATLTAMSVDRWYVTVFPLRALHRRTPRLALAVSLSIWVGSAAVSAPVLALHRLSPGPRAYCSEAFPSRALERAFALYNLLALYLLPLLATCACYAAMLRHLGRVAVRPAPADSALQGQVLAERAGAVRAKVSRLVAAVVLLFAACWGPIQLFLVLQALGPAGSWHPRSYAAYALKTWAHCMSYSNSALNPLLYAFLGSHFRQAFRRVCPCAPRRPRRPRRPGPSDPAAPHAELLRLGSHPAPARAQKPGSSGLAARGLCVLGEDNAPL
Gonadotropin-releasing hormone receptor (Homo sapiens), sequence (P30968 whole entry, looked up): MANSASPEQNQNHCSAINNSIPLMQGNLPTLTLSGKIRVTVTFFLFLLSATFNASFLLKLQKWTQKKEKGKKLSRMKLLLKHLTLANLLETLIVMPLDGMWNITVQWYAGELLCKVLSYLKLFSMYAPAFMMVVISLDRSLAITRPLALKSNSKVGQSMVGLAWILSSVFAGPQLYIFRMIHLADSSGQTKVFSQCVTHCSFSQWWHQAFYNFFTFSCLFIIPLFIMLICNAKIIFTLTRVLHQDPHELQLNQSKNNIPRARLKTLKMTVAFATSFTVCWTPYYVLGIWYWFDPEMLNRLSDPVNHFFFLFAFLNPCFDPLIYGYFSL
Muscarinic acetylcholine receptor M1 (Homo sapiens), sequence (P11229 whole entry, looked up): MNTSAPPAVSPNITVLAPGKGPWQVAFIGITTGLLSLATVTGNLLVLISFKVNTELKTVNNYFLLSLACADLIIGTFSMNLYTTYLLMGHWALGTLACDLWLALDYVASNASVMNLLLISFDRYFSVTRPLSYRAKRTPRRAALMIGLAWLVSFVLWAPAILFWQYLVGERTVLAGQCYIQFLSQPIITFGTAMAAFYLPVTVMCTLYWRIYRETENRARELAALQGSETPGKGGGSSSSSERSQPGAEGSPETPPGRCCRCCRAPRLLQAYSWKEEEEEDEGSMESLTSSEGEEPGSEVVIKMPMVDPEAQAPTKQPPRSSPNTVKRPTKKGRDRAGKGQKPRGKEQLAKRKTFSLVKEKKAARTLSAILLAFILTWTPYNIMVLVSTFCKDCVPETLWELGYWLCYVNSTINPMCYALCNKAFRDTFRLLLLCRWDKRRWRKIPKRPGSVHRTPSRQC
5-hydroxytryptamine receptor 2A (Homo sapiens), sequence (P28223 whole entry, looked up): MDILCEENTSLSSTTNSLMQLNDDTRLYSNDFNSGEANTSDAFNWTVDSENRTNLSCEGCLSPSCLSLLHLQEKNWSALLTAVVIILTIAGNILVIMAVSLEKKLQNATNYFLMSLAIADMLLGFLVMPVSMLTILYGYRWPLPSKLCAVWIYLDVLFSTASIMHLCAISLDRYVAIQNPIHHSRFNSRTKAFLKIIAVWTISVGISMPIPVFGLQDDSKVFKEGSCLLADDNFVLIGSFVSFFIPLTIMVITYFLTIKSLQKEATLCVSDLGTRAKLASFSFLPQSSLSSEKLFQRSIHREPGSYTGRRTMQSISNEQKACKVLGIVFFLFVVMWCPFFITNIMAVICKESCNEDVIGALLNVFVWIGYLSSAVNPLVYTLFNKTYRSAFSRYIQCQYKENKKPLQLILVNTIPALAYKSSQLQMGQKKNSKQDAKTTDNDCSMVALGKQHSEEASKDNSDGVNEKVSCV

Turning to `c1cc2ccc3cccc4ccc(c1)c2c34`, the Potency entry in test [1], in test [2], in test [3], in test [4], in test [5] and in [6] was “inactive” each time. The Potency entry in test [7] was “inactive”.

In the case of `Oc1ccc([C@H]2CNCc3c2ccc(O)c3O)cc1O`, the Potency result in test [1], in [2], in test [3], in test [4], in test [8] and in [9] was “inactive” in each case. In addition, the Potency entry in test [10], in test [7], in test [11], in [12], in test [13] and in [15] was “inactive” each time. In test [14], the Potency is 17.4 µM (active).

Turning to `CCCC[N+](=O)[O-]`, the Potency entry in test [1], in test [2], in test [3], in test [4], in test [8] and in test [9] was “inactive” in each case. In addition, the Potency result in [10], in test [6], in test [7], in test [11], in [12] and in test [13] was “inactive” throughout. The Potency entry in test [16], in [14] and in test [15] was “inactive” each time.

On to `COc1ncc(F)c2nc(S(=O)(=O)Nc3c(F)cccc3F)nn12`, for which the Potency result in test [1], in [2], in test [3], in [4], in test [8] and in test [9] was “inactive” throughout. For the same compound, the Potency entry in test [10], in test [5], in test [6], in test [7], in [11] and in test [12] was “inactive” throughout. Also, the Potency entry in [13], in test [16], in [17], in test [14] and in test [15] was “inactive” each time.

`CC(=O)/C=C/c1ccc2c(c1)OCO2`: the Potency was 61.4 µM (active) in test [1] and 41 µM (active) in test [19]. Besides, the Potency result in test [2], in test [3], in test [18], in test [8], in [9] and in [10] was “inactive” in each case. Moreover, the Potency result in test [5], in test [6], in test [7], in test [11] and in [14] was “inactive” in each case.

Regarding `COP(=O)(OC)OC(Br)C(Cl)(Cl)Br` (stereo not drawn), the Potency in test [1] is 27.3 µM (active) and 54.5 µM (active). Moreover, the Potency result in [2], in test [3], in test [4], in [9], in test [10] and in [5] was “inactive” each time. The Potency result in test [6], in test [11], in test [12], in test [13], in test [16] and in test [17] was “inactive” in each case. Moreover, the Potency result in test [14] and in test [15] was “inactive” each time.

Regarding `CCOP(=O)(N=C1SCCS1)OCC`, the Potency result in [1], in test [2], in [3], in test [4], in [8] and in test [9] was “inactive” in each case. Further, the Potency entry in test [10], in [5], in [6], in test [7], in test [11] and in test [12] was “inactive” in each case. The Potency result in test [13], in [16], in [17], in test [14] and in test [15] was “inactive” each time.

As for `c1ccc2c(c1)cc1ccc3cccc4ccc2c1c34`, the Potency entry in [1], in [2], in [3], in [4], in [8] and in test [16] was “inactive” throughout. The Potency result in [17] and in [15] was “inactive” throughout.

Turning to `CN1CCc2cc3c(cc2C1O)OCO3` (stereo not drawn), the Potency in [1] is 54.8 µM (active). The Potency entry in test [2], in [3], in test [4], in test [8], in test [9] and in test [10] was “inactive” in each case. Also, the Potency entry in test [5], in test [6], in [11], in [16], in [14] and in test [15] was “inactive” in each case.
